LASV entry inh – qHTS for Inhibitors of binding or entry into cells for Lassa Virus | Lassa virus pseudotype entry inhibition, cell reporter | Potency, µM (top dose mostly 37.9 µM), for inactives: top-dose activity change, negative = inhibition, hits mostly inhibitors | hit rate 1.2% among 300,000; calls by dose curve; tested in HEK293 cells; further: potency means the concentration at half of the fitted maximal effect; nearly all actives have a fitted effect of over 50% in size
HCMV inh – qHTS Assay for inhibitors of the human cytomegalovirus (HCMV) | AID 1259415, 2018 | HFF cells, HCMV-luciferase reporter, 72 h; stronger effect = lower value | hit rate 4.5% among 410,000 | activity change, negative = inhibition, % at 57.5 µM; in the data active means activity change below about -60%; inconclusive means no clear call, values can overlap the other calls; inactive means above about -39%
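Steps: HFFs plated, 16 h 37C; compounds added; HCMV-luciferase added to MOI 1 PFU/cell; 72 h 37C; OneGlo reagent, 5 min room temperature; luminescence read, normalized to controls.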
Pf growth 96h – Primary qHTS for delayed death inhibitors of the malarial parasite plastid, 96 hour incubation | P. falciparum luciferase reporter growth, 96 h | Potency, µM (doses to about 28.7 µM), inactives show top-dose activity change, negative = inhibition, actives largely listed as inhibitors | hit rate 6.9% among 320,000; further: potency means the concentration at half of the fitted maximal effect
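Cell-based qHTS: luciferase-tagged P. falciparum in erythrocytes (2% hematocrit, 0.05% parasitemia final) incubated with compounds for 96 hours, 37 C, 5% CO2; luciferase detection reagent then added and luminescence measured.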
MARV entry inh – qHTS for inhibitors of binding or entry into cells for Marburg Virus; hit rate 1.8% among 300,000; Potency, µM (top dose mostly 37.8 µM), for the others: top-dose activity change, negative = inhibition, actives largely listed as inhibitors; Marburg virus pseudotyped entry inhibition, cell reporter; calls by dose curve; tested in HEK293 cells; further: potency means the concentration at half of the fitted maximal effect
HCV inhibitor – qHTS Assay for Inhibitors of Hepatitis C Virus (HCV); Huh7.5.1 HCVcc-Cre infection, luciferase reporter, 44 h; Potency, µM (series often up to 41.8 µM), for the others: top-dose activity change, negative = inhibition, usual class: inhibitors; hit rate 3.4% among 340,000; AID 651820, 2012; further: potency means the concentration at half of the fitted maximal effect
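Infectious HCVcc-Cre (~0.5 moi) was added to cells just after compound, with cells seeded 4 h earlier at 1,000 per well. Luciferase activity after 44 h culture reported infection; substrate was incubated 15 min at room temperature before reading.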
Pf growth 48h – Primary qHTS for delayed death inhibitors of the malarial parasite plastid, 48 hour incubation; P. falciparum luciferase growth in erythrocytes, 48 h; Potency, µM (series often up to 28.7 µM), for inactives: top-dose activity change, negative = inhibition, usual class: inhibitors; hit rate 5.9% among 310,000; further: potency means the concentration at half of the fitted maximal effect
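Luciferase-expressing P. falciparum in infected erythrocytes (2% hematocrit, 0.1% parasitemia final) in RPMI 1640/0.5% Albumax were exposed to compound for 48 hours at 37 C, 5% CO2; growth read as luminescence.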
* = called active by the depositor; ? = inconclusive; nt = no result shown; [ ] = dose if it differs, or a comment. Only some compounds are listed: those with a hit (about 14% of all), similar ones and a draw of the others. Unless noted, the call rests on the fitted dose curve; in most records, active means well fitted inhibition curve with a large enough effect; inconclusive means small, poorly fitted or top-dose-only effect, or another doubt; inactive means no such curve, though single readings can be large or run the other way. On the % scale 0 is the no-effect control and ±100 the full control effect.

SMILES | LASV entry inh | HCMV inh | Pf growth 96h | MARV entry inh | HCV inhibitor | Pf growth 48h
S=C(Nc1ccccc1Cl)N1CCN(Cc2ccccc2)CC1 | 7% | -18 | -4% | 3% | -26% | ?
CC(=O)c1c(C)[nH]c(C(=O)C(C)Sc2nnc(NC3CC3)s2)c1C (stereo not drawn) | ? | 6 | 9.3µM* | ? | 10µM* | 13µM*
Cc1cccc(C(=O)N2CCCC(c3nc(-c4ccc(F)cc4)no3)C2)c1 (stereo not drawn) | -7% | 7 | ? | -6% | 13µM* | -2%
CS(=O)(=O)Nc1ccc(F)cc1 | nt | 25 | nt | nt | nt | nt
CN(c1cccnc1)c1ccc(NC(=O)Cc2c[nH]c3ccccc23)cc1-c1ccc(C(C)(C)C)cc1 | nt | -36 | nt | nt | nt | nt
O=C(CN1CCOCC1)NCCc1ccccc1 | 8% | 1 | 10µM* | 6% | 24% | 8%
Cc1c(C(=O)Nc2nccs2)sc2nc(-c3cccs3)cc(C(F)(F)F)c12 | -25% | ? | ? | ? | 11µM* | ?
Cc1ccc(-n2ncc(C(=O)N3CCc4ccccc4C3)c2C2CCN(C(=O)OC(C)(C)C)CC2)cc1C | -1%[46.1 µM] | 0 | nt | nt | nt | nt
O=S1(=O)N[C@H](Cc2ccccc2)COc2cccc(N3CCCCC3)c21 | nt | -13 | nt | nt | nt | nt
O=C1NC(=O)C(=Cc2cc3c(cc2[N+](=O)[O-])OCO3)C(=O)N1 | 1% | -63* | 0% | -2%[46.1 µM] | 1% | 21%
CCOC(=O)c1sc(=S)n(-c2ccc(OC)cc2)c1C | -15% | 25 | ? | 11%[46.1 µM] | 5% | 13µM*
COc1ccc(COCC(CC(C)C)N2CCN(C(=O)c3cccc(C(F)(F)F)c3)CCC2=O)cc1 (stereo not drawn) | ? | 1 | ? | ? | -44% | 10µM*
COc1cccc(NC(=O)COC(=O)c2sccc2C)c1 | 14% | -29 | nt | 9% | -8% | nt
NC1=NC[C@H](Cc2ccccc2)N1CC1CCCCC1 | nt | -15 | nt | nt | 8% | nt
O=C(Cn1ncn2c(cc3ccccc32)c1=O)NCc1ccc(F)cc1 | nt | -6 | nt | 2%[46.1 µM] | nt | nt
O=C(CCCN1C(=O)/C(=C\c2cccs2)SC1=S)Nc1ccccc1O | nt | -93* | nt | nt | nt | nt
O=C(NCc1ccco1)c1ccc(Cn2c(=O)c3ccccc3n(Cc3cccc(Cl)c3)c2=O)cc1 | -9% | -34 | nt | ? | ? | nt
CS(=O)(=O)Cc1ccc(C(=O)NC2CCCc3ccccc32)cc1 (stereo not drawn) | -5%[46.1 µM] | 67 | 34% | ? | 4% | 28%
CCC1(C)CC(CCNS(=O)(=O)c2ccc(C)cc2)(c2ccc(C)cc2)CCO1 (stereo not drawn) | ? | 3 | 94% | ? | 3% | ?
O=C(O)c1[nH]c2ccc(Cl)cc2c1CC(=O)N1CCN(c2ccccc2)CC1 | 3% | 34 | nt | 11% | -1% | -5%
COc1ccc(CCN(Cc2ccccn2)C(=S)Nc2ccccc2F)cc1OC | 7% | 66 | 56% | 20%[46.1 µM] | 22% | -24%
Cc1ccc(-c2csc(/C(C#N)=C/c3ccccc3Cl)n2)cc1 | 24%[46.1 µM] | 83 | nt | nt | nt | nt
CC(C)CNC(=O)C1C(=O)Nc2ccccc2C(=O)N1C1CCCCC1 (stereo not drawn) | nt | 42 | nt | nt | nt | nt
O=C(N/N=C/c1ccc(-c2ccc([N+](=O)[O-])cc2)o1)[C@H]1C[C@@H]1c1ccccc1 | ? | 0 | 38% | -23%[46.1 µM] | ? | 2%
CN(CC(=O)Nc1cccc(F)c1)C(=O)c1ccc(-c2cccc(C(F)(F)F)c2)o1 | 18% | -22 | 0.12µM* | ? | -21% | 0.33µM*
O=C(Cc1nc2ccccc2[nH]1)c1ccc([N+](=O)[O-])cc1 | -25% | -28 | 2.9µM* | -9%[46.1 µM] | -11% | 1.9µM*
CC(C)c1csc(CN2CCN(CCc3ccccc3)C(CCO)C2)n1 (stereo not drawn) | nt | -38 | 1.7µM* | nt | 5% | ?

Bioassay records from PubChem.
